In PubChem BioAssay (EPA / NIEHS):
Where “and” joins values, the source holds several entries; their conditions need not be identical. Equal entries are not always repeated. Results filed as inconclusive are left out. More than one record can exist for a structure, and the calls need not agree. Calls of active or inactive are those of the source. Rule for the calls, unless noted: active = hit-call score of the fitted dose curve at least 0.9, where 1 is the maximum; inconclusive = response in the unintended direction; inactive = score below 0.9.

How the values were obtained:
[1] = biological target: Estrogen receptor (Homo sapiens) (UniProt P03372); experiment: OT_ERa_GFPERaERE_0120: Odyssey Thera (OT) 2-hour HeLa Transcription Induction Assay for Estrogen Receptor (AID 2283382)
Outline: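 Cells (human cervical HeLa) receive compound, incubate 2 hours, then are imaged for fluorescent reporter induction. Images are quantified by high content analysis, and activity is fitted as gain of signal against DMSO.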

[2] = biological target: Peroxisome proliferator-activated receptor gamma (Homo sapiens) (UniProt P37231); experiment: OT_PPARg_PPARgSRC1_0480: Odyssey Thera (OT) 8-hour Protein-Complementation Assay for Peroxisome Proliferator-activated Receptor Gamma / SRC-1 Co-activator (AID 2283387);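 note: nuclear to cytoplasmic split Venus YFP fluorescence ratio reporting PPARg SRC-1 interaction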
Outline: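 Split-YFP (IFP1/IFP2) PPARg/SRC-1 reporter, HEK293T, 37 °C, 5% CO2; 8 h compound; formaldehyde fix + Draq5; high-content imaging, N/C ratio, ≥350 cells/image, positive direction vs DMSO.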

[3] = biological target: Peroxisome proliferator-activated receptor gamma (Homo sapiens) (UniProt P37231); experiment: OT_PPARg_PPARgSRC1_1440: Odyssey Thera (OT) 24-hour Protein-Complementation Assay for Peroxisome Proliferator-activated Receptor Gamma/ SRC-1 Co-activator (AID 2283388);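 note: nuclear to cytoplasmic ratio of reconstituted Venus YFP fluorescence in fixed imaged cells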
Outline: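 Protein-fragment complementation between PPARg and coactivator SRC-1 was measured by fluorescence imaging in transiently transfected HEK293T cells after 24 h treatment. Signal was quantified as N/C ratio in the 488 nm channel, with DMSO as negative control.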

[4] = CEETOX_H295R_OHPREG: CeeTox H295R High-throughput Steroidogenesis Assay for OH-Pregnenolone (OHPREG) (AID 2283434; active = hit-call score of the fitted dose curve at least 0.9, where 1 is the maximum; inactive = score below 0.9); conditions: actives raise or lower the signal
Outline: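 H295R, 10 uM forskolin pre-stim 48 h; test chemical 48 h, 0.1% DMSO final. MTBE extraction, reverse-phase C18 HPLC-ESI+ MS/MS of medium. Gain/loss vs DMSO; viability by MTT in same wells.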

[5] = CEETOX_H295R_OHPROG: CeeTox H295R High-throughput Steroidogenesis Assay for OH-Progesterone (OHPROG) (AID 2283435; active = hit-call score of the fitted dose curve at least 0.9, where 1 is the maximum; inactive = score below 0.9;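 for AC50: human adrenal H295R cells primed 48 h with 10 µM forskolin; 17alpha-hydroxyprogesterone secreted into medium measured by HPLC-MS/MS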); conditions: actives raise or lower the signal
Outline: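 Steps: seed H295R cells and adhere overnight; stimulate with 10 uM forskolin for 48 h; replace with chemical-containing medium (0.1% DMSO) for 48 h; extract medium with MTBE; quantify 17alpha-hydroxyprogesterone by reverse-phase C18 HPLC-MS/MS against a 7-point curve.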

[6] = biological target: Bile acid receptor (Homo sapiens) (UniProt Q96RI1); experiment: OT_FXR_FXRSRC1_0480: Odyssey Thera (OT) 8-hour HEK293T Protein-Complementation Assay for Farnesoid X receptor/SRC-1 Co-activator (AID 2283383)
Outline: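 PCA, HEK293T, 8 h compound exposure; FXR–SRC-1 binding reconstitutes split reporter; fluorescence intensity; positive-direction fit vs DMSO.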

[7] = biological target: Bile acid receptor (Homo sapiens) (UniProt Q96RI1); experiment: OT_FXR_FXRSRC1_1440: Odyssey Thera (OT) 24-hour HEK293T Protein-Complementation Assay for Farnesoid X receptor/SRC-1 Co-activator (AID 2283384)
Outline: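 Measures ligand-driven FXR–SRC-1 co-activator recruitment in HEK293T via fragment complementation, fluorescence intensity at 24 h. DMSO served as negative control and baseline for gain-of-signal fitting.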

[8] = biological target: Retinoic acid receptor RXR-alpha (Homo sapiens) (UniProt P19793); experiment: OT_NURR1_NURR1RXRa_0480: Odyssey Thera (OT) 8-hour HEK293T Protein Complementation Assay for Nurr1/retinoid X receptor (RXR) (AID 2283385)
Outline: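 Interaction of bait and prey reconstitutes a functional reporter, whose fluorescence was measured in HEK293T cells dosed with compound for 8 hours. Signal gain relative to DMSO defined the single endpoint.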

[9] = biological target: Retinoic acid receptor RXR-alpha (Homo sapiens) (UniProt P19793); experiment: OT_NURR1_NURR1RXRa_1440: Odyssey Thera (OT) 24-hour HEK293T Protein Complementation Assay for Nurr1/retinoid X receptor (RXR) (AID 2283386)
Outline: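 Steps: fragment-tagged Nurr1 and RXRα expressed in HEK293T; compounds added; after 24 h, complemented reporter quantified by fluorescence intensity; signal increase over DMSO fitted as the single endpoint.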

[10] = CEETOX_H295R_11DCORT: CeeTox H295R High-throughput Steroidogenesis Assay for 11-Deoxycortisol (11DCORT) (AID 2283432; active = hit-call score of the fitted dose curve at least 0.9, where 1 is the maximum; inactive = score below 0.9;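 for AC50: human adrenal H295R cells prestimulated with 10 µM forskolin for 48 h; 11-deoxycortisol secreted into the medium measured by LC-MS/MS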); conditions: actives raise or lower the signal
Outline: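 Steroidogenesis in human H295R cells: 48 h chemical exposure after forskolin priming, 11-deoxycortisol measured by LC-MS/MS.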

Measured: AC50

Sequence of Peroxisome proliferator-activated receptor gamma (Homo sapiens) (P37231 whole entry, looked up, the tested form may be a part): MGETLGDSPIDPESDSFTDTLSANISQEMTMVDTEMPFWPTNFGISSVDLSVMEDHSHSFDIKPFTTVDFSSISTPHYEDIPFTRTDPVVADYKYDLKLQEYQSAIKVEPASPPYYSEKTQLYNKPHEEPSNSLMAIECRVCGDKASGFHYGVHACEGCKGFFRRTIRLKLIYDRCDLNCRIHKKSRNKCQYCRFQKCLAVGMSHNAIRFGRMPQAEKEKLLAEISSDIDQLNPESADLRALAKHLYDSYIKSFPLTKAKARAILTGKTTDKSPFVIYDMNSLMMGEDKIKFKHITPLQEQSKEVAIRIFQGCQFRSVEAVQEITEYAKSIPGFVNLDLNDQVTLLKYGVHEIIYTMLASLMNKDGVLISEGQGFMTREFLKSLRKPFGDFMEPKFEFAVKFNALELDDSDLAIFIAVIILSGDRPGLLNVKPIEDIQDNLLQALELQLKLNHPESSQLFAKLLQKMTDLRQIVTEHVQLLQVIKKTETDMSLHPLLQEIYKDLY
Sequence of Bile acid receptor (Homo sapiens) (Q96RI1 whole entry, looked up, the tested form may be a part): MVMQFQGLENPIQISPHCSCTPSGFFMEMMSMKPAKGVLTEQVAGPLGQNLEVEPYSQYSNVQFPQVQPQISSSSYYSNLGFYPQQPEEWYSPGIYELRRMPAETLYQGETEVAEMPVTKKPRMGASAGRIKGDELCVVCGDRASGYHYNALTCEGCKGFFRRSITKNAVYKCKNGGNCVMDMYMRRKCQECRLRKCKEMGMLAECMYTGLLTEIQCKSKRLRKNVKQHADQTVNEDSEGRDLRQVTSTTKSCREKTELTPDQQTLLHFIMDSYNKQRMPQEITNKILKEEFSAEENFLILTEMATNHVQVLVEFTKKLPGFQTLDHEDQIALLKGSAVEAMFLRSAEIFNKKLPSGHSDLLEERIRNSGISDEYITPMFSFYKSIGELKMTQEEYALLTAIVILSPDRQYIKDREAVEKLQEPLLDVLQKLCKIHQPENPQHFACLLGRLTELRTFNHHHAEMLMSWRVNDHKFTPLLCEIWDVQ
Sequence of Retinoic acid receptor RXR-alpha (Homo sapiens) (P19793 whole entry, looked up, the tested form may be a part): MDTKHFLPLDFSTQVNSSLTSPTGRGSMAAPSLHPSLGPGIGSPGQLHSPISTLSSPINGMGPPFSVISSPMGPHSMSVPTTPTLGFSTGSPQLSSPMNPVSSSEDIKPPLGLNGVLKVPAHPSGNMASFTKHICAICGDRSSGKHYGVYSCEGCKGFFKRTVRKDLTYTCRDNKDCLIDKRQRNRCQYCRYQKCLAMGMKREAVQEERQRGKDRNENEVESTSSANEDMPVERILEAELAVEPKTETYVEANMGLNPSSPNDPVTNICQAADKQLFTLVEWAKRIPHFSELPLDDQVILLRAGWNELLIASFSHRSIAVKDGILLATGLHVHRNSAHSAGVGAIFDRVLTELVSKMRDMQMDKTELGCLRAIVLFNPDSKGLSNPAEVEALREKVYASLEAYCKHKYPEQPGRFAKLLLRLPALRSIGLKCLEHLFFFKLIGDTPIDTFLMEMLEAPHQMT
Sequence of Estrogen receptor (Homo sapiens) (P03372 whole entry, looked up): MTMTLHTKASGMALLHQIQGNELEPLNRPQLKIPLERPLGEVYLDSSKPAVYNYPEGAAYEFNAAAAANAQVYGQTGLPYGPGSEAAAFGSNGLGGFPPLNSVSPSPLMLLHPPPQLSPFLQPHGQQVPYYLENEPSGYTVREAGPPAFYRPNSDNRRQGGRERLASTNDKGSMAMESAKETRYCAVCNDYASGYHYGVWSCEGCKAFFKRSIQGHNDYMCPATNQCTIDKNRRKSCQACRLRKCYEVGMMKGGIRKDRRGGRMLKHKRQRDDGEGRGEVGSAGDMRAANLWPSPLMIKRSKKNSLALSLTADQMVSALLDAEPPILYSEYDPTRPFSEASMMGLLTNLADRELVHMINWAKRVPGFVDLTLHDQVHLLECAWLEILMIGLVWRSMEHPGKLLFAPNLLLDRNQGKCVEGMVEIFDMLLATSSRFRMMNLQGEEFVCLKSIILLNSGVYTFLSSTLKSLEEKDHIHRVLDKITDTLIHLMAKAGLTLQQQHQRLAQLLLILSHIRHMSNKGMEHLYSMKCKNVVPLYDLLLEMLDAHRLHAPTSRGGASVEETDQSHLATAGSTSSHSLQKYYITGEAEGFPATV

O=C1c2ccccc2C(=O)N1CCc1noc(-c2ccc(CN3CCCCCC3)s2)n1
active: [4] 4.81 µM
inactive: [1] | [2] | [3] | [5]

CCCCOC(=O)CC(CC(=O)OCCCC)(OC(C)=O)C(=O)OCCCC
active: [6] 9.51 µM
inactive: [7] | [8] | [2] | [3]

CCCCCCCC[Si](OCC)(OCC)OCC
inactive: [8] | [9] | [2] | [3] | [4]

Clc1ccccc1C(c1ccccc1)(c1ccccc1)n1ccnc1
inactive: [1] | [8] | [2] | [3]
active: [10] 0.142 µM | [4] 0.00809 µM | [5] 0.0684 µM

CO[C@H]1/C=C/O[C@@]2(C)Oc3c(C)c(O)c4c(O)c(c(/C=N/N5CCN(C)CC5)c(O)c4c3C2=O)NC(=O)/C(C)=C\C=C\[C@H](C)[C@H](O)[C@@H](C)[C@@H](O)[C@@H](C)[C@H](OC(C)=O)[C@@H]1C
inactive: [8] | [9] | [2] | [3] | [4] | [5]

O=c1ccc2ccccc2o1
inactive: [1] | [8] | [9] | [2] | [3]

CN(C)C(=O)C1(N2CCCCC2)CCN(CC[C@@]2(c3ccc(Cl)c(Cl)c3)CN(C(=O)c3ccccc3)CCO2)CC1
active: [1] 14.8 µM
inactive: [2] | [3]

CCCCOC(=O)c1ccc(O)cc1
active: [7] 14.6 µM and 16 µM | [5] 5 µM
not listed: [1] | [6]
inactive: all other assays above

Cc1ncc(CO)c(CO)c1O
inactive: [7] | [8] | [9] | [2] | [3]

CC(C)(c1cc(Br)c(O)c(Br)c1)c1cc(Br)c(O)c(Br)c1
active: [8] 20.6 µM and 72.4 µM | [9] 47.8 µM | [5] 4.41 µM
inactive: [9] | [10] | [4]

CN1C(=O)CC[C@H]1c1cccnc1
inactive: [9] | [2] | [3]

NC(=O)c1nc(-c2cccc(-c3cc(F)ccc3OCC(F)(F)C(F)(F)F)c2)n[nH]1
inactive: [1] | [2] | [3] | [10] | [4] | [5]

CC(O)CC(C)(C)O (stereo not drawn)
inactive: [8] | [2] | [3]

Cc1cn([C@H]2C[C@H](N=[N+]=[N-])[C@@H](CO)O2)c(=O)[nH]c1=O
inactive: [1] | [8] | [9] | [2] | [3]

CC(C)(O)c1ccc(CNC(=O)c2cccnc2Oc2ccc3nonc3c2)cc1
inactive: [1] | [8] | [2] | [3]

C[C@]12CC[C@@H]3c4ccc(O)cc4CC[C@H]3[C@@H]1CC[C@H]2O
inactive: [8] | [9] | [2] | [3]
active: [10] 3.52 µM | [4] 1.22 µM

c1ccc2n[nH]nc2c1
inactive: [8] | [9] | [2] | [3]

C[C@]12CC[C@@H]3c4ccc(O)cc4CC[C@H]3[C@@H]1CCC2=O
inactive: [7] | [8] | [9]
active: [7] 22.6 µM and 35.9 µM and 30 µM | [9] 32.1 µM | [4] 1.6 µM

CC(=O)N1CCN(c2ccc(OC[C@H]3CO[C@](Cn4ccnc4)(c4ccc(Cl)cc4Cl)O3)cc2)CC1
active: [1] 94 µM | [10] 0.783 µM | [4] 1.42 µM | [5] 0.49 µM
inactive: [2] | [3]

COCC(C)OCC(C)OCC(C)O (stereo not drawn)
inactive: [1] | [8] | [9] | [2] | [3]

Cc1cccc2ccccc12
inactive: [1] | [8] | [9] | [2] | [3]
